PubChem BioAssay AID1486 (The Scripps Research Institute Molecular Screening Center, 2009)
The campaign covered roughly 220,000 compounds. About 2,400 (1.1%) were called active.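 How the source made its calls: active means inhibition above a per-campaign cutoff, the mean inhibition of all tested compounds plus 3 SD (cut at about 27% in these data); inactive means the rest.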 Many of the other results were omitted from the sample, so actives are more common in it than they were.

Test: parental Ba/F3 cell viability inhibition, counter-screen for JAK2V617F inhibitor project, murine pro-B, CellTiter-Glo luminescence (AID 1486);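 further: 0% = DMSO wells and 100% = JAK Inhibitor I control wells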
Details: CellTiter-Glo ATP luminescence, at 5.6 µM, hits give high values

| SMILES | inhibition |
| --- | --- |
| COc1ccc(Cl)cc1NC(=O)NC(C)C(C)(C)C (centres undefined) | 2.98% (inactive) |
| O=c1cc(O)c(-c2cccc(C(F)(F)F)c2)c(Cl)[nH]1 | 13.5% (inactive) |
| COc1cc(C2CC(=O)c3cnc(NC(C)=O)nc3C2)cc(OC)c1OC (centres undefined) | 2.9% (inactive) |
| COCc1cc(=O)oc2cc(NS(=O)(=O)c3ccc(C)cc3)ccc12 | -1.36% (inactive) |
| COc1ccc(C(=O)CN(C(=O)c2ccc(Cl)cc2)N2C(=O)c3ccccc3C2=O)cc1 | -0.72% (inactive) |
| COC(=O)c1ccc(NC(=S)Nc2cccc(C)n2)cc1 | -3.59% (inactive) |
| CCc1cc(CNC(=O)CC2C(=O)NCCN2Cc2ccccc2C(F)(F)F)on1 (centres undefined) | 2.77% (inactive) |
| COc1ccc(OCCC(=O)c2ccc(OC)cc2)cc1 | -3.65% (inactive) |
| Cn1ccc(=Nc2ccc(NC(=O)c3ccc(N=c4ccn(C)c5ccc([N+](=O)[O-])cc45)cc3)cc2)cc1 | 29.7% (active) |
| CCc1cccc(CC)c1NC(=S)NCc1ccc2[nH]c(C)cc2c1 | 8.67% (inactive) |
| CCOC(=O)/C(=N\Nc1ccccc1[N+](=O)[O-])c1csc(Nc2ccccc2)n1 | 12% (inactive) |
| Cc1cc2cc(CNC(=O)c3cccs3)ccc2[nH]1 | 39% (active) |
| Cc1ncoc1C(=O)N1CCCC(C(=O)c2ccc3c4c(cccc24)CC3)C1 (centres undefined) | 5.56% (inactive) |
| C[C@@H](C(=O)N1CCNCC1)n1cc(CCC(=O)O)nn1 | -3.7% (inactive) |
| COc1ccc(Cn2c(-c3ccc(Cl)cc3)c[n+]3ccccc23)cc1 | 76.4% (active) |
| Cc1ccc(OC(=O)c2c(C)nn(-c3ccccc3)c2C)cc1 | -2.11% (inactive) |
| COc1ccc(Nc2nc(-c3ccccc3)cs2)cc1 | 4.08% (inactive) |
| Cc1ccc(NC(=O)OCc2cncs2)cc1 | 8.02% (inactive) |
| Cc1ccc(/C=N/NC(=O)CN2CCN(Cc3ccccc3)CC2)s1 | 0.65% (inactive) |
| CCCCNC(=O)OCCSCCS(=O)(=O)c1ccc(Cl)cc1 | -2.09% (inactive) |
| Cc1nc(-c2ccccc2)cn2c1nc1ccccc12 | 6.83% (inactive) |
| CCOc1ccc(-c2n[nH]c(C)c2-c2ccccn2)c(O)c1 | 5.9% (inactive) |
| COc1ccc(Nc2oc(-c3ccccc3Cl)nc2C#N)cc1 | 29.4% (active) |
| O=C(O)c1cccnc1Sc1ncnc2sc3c(c12)CCC3 | -7.35% (inactive) |

| SMILES | inhibition |
| --- | --- |
| Cc1cc(C)nc(S/C=C/C(=O)c2ccccc2)n1 | 6.81% (inactive) |
| COc1ccc(NC(=O)C(CC(C)C)NS(=O)(=O)c2ccc3c(c2)CCN3C(C)=O)cc1OC (centres undefined) | 1.81% (inactive) |
| COc1cc2c(cc1/C=C1/NC(=O)N(c3ccccc3)C1=O)OCO2 | 10.5% (inactive) |
| Cc1ccc(OCC(=O)N/N=C/c2ccncc2)cc1 | -0.78% (inactive) |
| CC1Cc2ccccc2N1CC(=O)Nc1ccc2c(c1)OC(F)(F)O2 (centres undefined) | 4.14% (inactive) |
| COc1ccccc1NC1=NC(c2ccc(Cl)cc2)N=C(N)N1 (centres undefined) | 81.1% (active) |
| COC(=O)c1sccc1NC(=O)CC1C(=O)NCCN1C(=O)Nc1ccc(F)cc1F (centres undefined) | -2.58% (inactive) |
| O=c1oc(-c2ccccc2NS(=O)(=O)c2ccc(Cl)cc2)nc2ccccc12 | 2.45% (inactive) |
| O=C(O)Cc1csc(NC(=O)CSc2nnnn2-c2ccc(O)cc2)n1 | -4.21% (inactive) |
| CC[C@H]1CN2CCc3cc(OC)c(OC)cc3[C@@H]2C[C@@H]1C[C@H]1NCCc2cc(OC)c(OC)cc21 | 100% (active) |
| COc1ccc(N2CCN(Cc3cc(=O)oc4ccc5ccccc5c34)CC2)cc1 | 5.38% (inactive) |
| C=CC[n+]1c(-c2ccc(C)cc2)csc1NNC(=O)Nc1ccccc1 | 57.4% (active) |
| O=C(Cn1c(COc2ccccc2)nc2ccccc21)Nc1cc(Cl)c(Cl)cc1Cl | 2.68% (inactive) |
| C=CCOC(=O)C1=C(C)NC(SCC(=O)OCC)=C(C#N)C1c1ccc(C)cc1 (centres undefined) | 1.41% (inactive) |
| CCOc1cccc(NC(=O)Cn2nc(-c3ccc4c(c3)OCCO4)ccc2=O)c1 | 1.09% (inactive) |
| CCCOn1c(-n2nc(C)cc2C)nc2ccccc2c1=O | 34% (active) |
| O=C(Nc1cccc(S(=O)(=O)NC2=NCCC2)c1)C1CCCCC1 | -1.01% (inactive) |
| Cc1cc(=O)[nH]c(SCC(=O)Nc2ccc(Br)cc2)n1 | -7.26% (inactive) |
| O=C(NNC(=O)c1cnccc1C(F)(F)F)c1ccc(Cl)cc1 | -1.83% (inactive) |
| CCN1CCN(CCNC(=O)c2ccc(/C=C3/Sc4ccccc4N(Cc4cccc(C)c4)C3=O)cc2)CC1 | 13.1% (inactive) |
| Cc1cc(OCCN2CCCC2)ccc1C(C)C | 1.72% (inactive) |
| CCOc1ccccc1C(=O)NCc1ccco1 | 4.63% (inactive) |
| CC(=O)c1ccc2c(c1)OCCOCCOc1ccc(C(C)=O)cc1OCCOCCO2 | 6.46% (inactive) |
| Nc1nonc1-n1nnc(C(=O)N/N=C/c2cc(Br)ccc2O)c1CSC1=NCCS1 | 4.7% (inactive) |

| SMILES | inhibition |
| --- | --- |
| O=C(c1cncc(Br)c1)N1CCN(c2ccc([N+](=O)[O-])cc2)CC1 | 6.79% (inactive) |
| CCCCN(C)c1ccc([N+](=O)[O-])cc1 | 8.6% (inactive) |
| CCN1/C(=C/C(=S)Nc2ccccc2)Sc2ccccc21 | 0.08% (inactive) |
| Cc1cc(NC(=O)Nc2ccc(Cl)cc2)n(-c2ccccc2)n1 | 0.47% (inactive) |
| CCNc1nc(-c2cc3ccccc3o2)cs1 | 3.67% (inactive) |
| CS(=O)(=O)Nc1cccc(-c2cn3ccccc3n2)c1 | 7.16% (inactive) |
| Cc1cc(N2CCN(Cc3ccc4c(c3)OCO4)CC2)n2ncnc2n1 | 8.83% (inactive) |
| COc1ccc(CS(=O)/C(Cl)=C(/Cl)C(=O)Nc2ccc(OC)nc2)cc1 (centres undefined) | 104% (active) |
| COC(=O)Nc1nc2ccc(Sc3ccccc3)cc2[nH]1 | 76% (active) |
| CN(NC(=O)c1ccccc1F)c1nc(C(F)(F)F)nc2ccccc12 | 73.9% (active) |
| Cc1cccc(NC(=O)COc2ccc(Br)cc2C)n1 | 6.66% (inactive) |
| Cc1ccc(CN2CCN(Cc3ccccc3-c3ccco3)CC2CCO)o1 (centres undefined) | 6.27% (inactive) |
| CCCC(=O)Nc1nc2ccc(NC(=O)c3c(F)c(F)c(OC)c(F)c3F)cc2s1 | 83.3% (active) |
| Cc1ccc(CNC(=O)C2CC(c3ccccc3[N+](=O)[O-])=NO2)o1 (centres undefined) | 0.33% (inactive) |
| CN(Cc1ccccc1)C(=O)CCc1ccccc1 | 1.56% (inactive) |
| CCCOC(=O)c1[nH]c2c(c1C)C(=O)CC(c1cc(OC)c(OC)c(OC)c1)C2 (centres undefined) | 41.3% (active) |
| Cc1ccc(C(=O)COc2cccc(NC(=O)c3ccco3)c2)cc1 | 95.5% (active) |
| COc1ccc(-n2nnnc2SCC(=O)NCc2cccs2)cc1 | 7.65% (inactive) |
| COc1ccccc1C(=O)Nc1nc2nc(-c3ccccc3)cc(=O)n2[nH]1 | 2.81% (inactive) |
| COC(=O)C(C)Sc1nc2c(c(=O)n(C)c(=O)n2C)n1Cc1cccc(C)c1 (centres undefined) | 4% (inactive) |
| Cc1cc(C)n(-c2nnc(C)n2NC(=O)c2cccc(Cl)c2)n1 | -0.31% (inactive) |
| COCCCNC(=O)Cn1cc(/C=C(\C#N)C(=O)N2CCN(c3ccccc3)CC2)c2ccccc21 | 2.71% (inactive) |
| CCN1/C(=C\c2ccc3ccccc3[n+]2CC)Sc2cc(C)ccc21 | 88.7% (active) |
| CCn1c(SCC(=O)Nc2sc(C)c(C)c2C#N)nnc1C1CC1 | -1.4% (inactive) |

| SMILES | inhibition |
| --- | --- |
| Cc1c(C(=O)Nc2cccc(Cl)c2)cn2c(nc3ccccc32)c1C#N | 2.67% (inactive) |
| COC(=O)Nc1ccc(S(=O)(=O)N2CCN(CCN3C(=O)C4C5C=CC(C5)C4C3=O)CC2)cc1 (centres undefined) | 5.02% (inactive) |
| Cc1ccc(S(=O)(=O)N2CCCC2C(=O)OCc2nc3sc(C)c(C)c3c(=O)[nH]2)cc1 (centres undefined) | 3.55% (inactive) |
| CCOC(=O)N1CCN(C(c2cccnc2)c2ccc3cccnc3c2O)CC1 (centres undefined) | 35.8% (active) |
| Cc1cc(Cl)ccc1C(=O)C1CCCN(C(=O)CCN2CCCO2)C1 (centres undefined) | 0.61% (inactive) |
| CC1CCN(Cc2nc(-c3ccc(Cl)cc3)no2)CC1 | 36% (active) |
| CCCCCn1c(=O)c(C(=O)OCC)c(Cl)c2ccccc21 | -3.36% (inactive) |
| Cc1ccc(-c2c[n+](CC(=O)Nc3ccccc3)c3n2CCC3)cc1 | 0.41% (inactive) |
| O=c1[nH]cnc2c1c(-c1ccccc1)cn2-c1ccc(F)cc1 | 5.71% (inactive) |
| O=C(Nc1cc(N2CCOCC2)ncn1)NC1(C(F)(F)F)Oc2ccc(Cl)cc2O1 (centres undefined) | 42.3% (active) |
| COc1ccc(Cn2c(=O)cc(C)[nH]c2=S)cc1 | 9.89% (inactive) |
| Cc1ccc(C2NC(C(=O)O)CS2)cc1 (centres undefined) | 4.83% (inactive) |
| Brc1ccc2ncnc(NCc3cccnc3)c2c1 | -4.51% (inactive) |
| Cc1cc(C(=O)CSc2nc(N)cc(=O)[nH]2)c(C)n1Cc1ccco1 | 33.8% (active) |
| Cc1ccc(-c2cc(=O)c3ccc(F)cc3[nH]2)cc1 | 0.37% (inactive) |
| COc1ccc(-n2nnnc2-c2nc3ccccc3s2)cc1 | 2.01% (inactive) |
| Brc1ccc(-c2nn[nH]n2)cc1 | 0.72% (inactive) |
| CC1(C)CC(=O)C/C(=N\NC(=O)c2cccs2)C1 | 8.84% (inactive) |
| CCOC(=O)c1cc(-c2nnc(-c3cc(OC)c(OC)c(OC)c3)o2)c(C)nc1C | 3.72% (inactive) |
| O=C(CNCc1cccs1)Nc1cc(S(=O)(=O)N2CCCC2)ccc1Cl | -6.85% (inactive) |
| Cc1ccc(Oc2ccc(N)cc2)cc1 | 2.65% (inactive) |
| Cc1ccccc1CS(=O)(=O)CC1(O)CCN(C(=O)c2cccc(C(F)(F)F)c2)CC1 | -1.41% (inactive) |
